Results from PubChem BioAssay (EPA / NIEHS).
The source made the active and inactive calls. The calls were made as follows, unless noted: active = hit-call score of the fitted dose curve at least 0.9, where 1 is the maximum; inactive = score below 0.9.

Assays:
[1] = read-out: Phosphatase and tensin (PTEN), PTEN (gene 5728); assay: LTEA_HepaRG_PTEN: Life Technologies and Expression Analysis (LTEA) Assay for Phosphatase and tensin (PTEN) using HepaRG (AID 2283523); settings: mRNA level, 48 h; actives raise or lower the signal
Method in brief: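 Read-out is PTEN transcript level by multiplexed TaqMan qRT-PCR after 48 h chemical treatment of human HepaRG cultures in serum-free induction medium. Concentrations spanned 100 uM downward in half-log steps, 0.5% DMSO throughout; activity fitted in both directions against vehicle.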

[2] = read-out: solute carrier (SLC22A1), SLC22A1 (gene 6580); assay: LTEA_HepaRG_SLC22A1: Life Technologies and Expression Analysis (LTEA) Assay for solute carrier (SLC22A1) using HepaRG (AID 2283524); settings: mRNA level, 48 h; actives raise or lower the signal
Method in brief: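 HepaRG (human liver line), 48 h dosing in serum-free induction medium; 8 conc., half-log down from 100 uM, 0.5% DMSO vehicle, duplicates. Endpoint: SLC22A1 mRNA, qRT-PCR, housekeeping-normalized; gain/loss fit vs DMSO.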

[3] = read-out: Pyruvate Dehydrogenase Kinase 4 (PDK4), PDK4 (gene 5166); assay: LTEA_HepaRG_PDK4: Life Technologies and Expression Analysis (LTEA) Assay for Pyruvate Dehydrogenase Kinase 4 (PDK4) using HepaRG (AID 2283525); settings: mRNA level, 48 h; actives raise or lower the signal
Method in brief: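 In this multiplexed human HepaRG expression assay, cells are treated 48 h with test chemicals across an eight-point range starting at 100 uM. PDK4 mRNA changes, normalized to ACTB/GAPDH/POLR2A, are fitted in both directions relative to vehicle.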

[4] = read-out: NAD(P)H dehydrogenase [quinone] 1 (NQO1), NQO1 (gene 1728); assay: LTEA_HepaRG_NQO1: Life Technologies and Expression Analysis (LTEA) Assay for NAD(P)H dehydrogenase [quinone] 1 (NQO1) using HepaRG (AID 2283526); settings: mRNA level, 48 h; actives raise or lower the signal
Method in brief: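 Human HepaRG hepatic cells received chemicals for 48 h in serum-free induction medium with 0.5% DMSO, up to 100 uM. Expression was assessed by TaqMan qRT-PCR against housekeeping controls and fitted bidirectionally against DMSO.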

[5] = read-out: Nuclear factor erythroid 2-related factor 2 (Homo sapiens) (UniProt Q16236); assay: LTEA_HepaRG_NFE2L2: Life Technologies and Expression Analysis (LTEA) Assay for Nuclear factor erythroid 2-related factor 2 (NFE2L2) Transcription Factor using HepaRG (AID 2283527); settings: mRNA level, 48 h; actives raise or lower the signal
Method in brief: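 Transcript level of NFE2L2 is the read-out, measured by microfluidic TaqMan qRT-PCR and normalized to three housekeeping genes. Human HepaRG cultures received test chemical for 48 h at up to 100 uM in half-log steps. Gain or loss of signal is fitted relative to 0.5% DMSO.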

[6] = read-out: succinate dehydrogenase complex iron sulfur subunit B (SDHB), SDHB (gene 6390); assay: LTEA_HepaRG_SDHB: Life Technologies and Expression Analysis (LTEA) Assay for succinate dehydrogenase complex iron sulfur subunit B (SDHB) using HepaRG (AID 2283528); settings: mRNA level, 48 h; actives raise or lower the signal
Method in brief: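 SDHB transcript level read by TaqMan qRT-PCR, housekeeping-normalised (ACTB, GAPDH, POLR2A), after 48 h chemical treatment of plated HepaRG cells; eight concentrations top 100 uM, half-log steps, 0.5% DMSO, duplicates; fitted both directions against DMSO.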

[7] = read-out: Signal transducer and activator of transcription 3 (Homo sapiens) (UniProt P40763); assay: LTEA_HepaRG_STAT3: Life Technologies and Expression Analysis (LTEA) Assay for Signal transducer and activator of transcription (STAT3) using HepaRG (AID 2283529); settings: mRNA level, 48 h; actives raise or lower the signal
Method in brief: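 Read-out is STAT3 mRNA level by qRT-PCR, normalized to three housekeeping genes, in human HepaRG liver cells treated for 48 h. Concentrations ran from 100 uM downward in half-log steps; curves were fitted for gain or loss relative to 0.5% DMSO.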

[8] = read-out: solute carrier (SLCO1B1), SLCO1B1 (gene 10599); assay: LTEA_HepaRG_SLCO1B1: Life Technologies and Expression Analysis (LTEA) Assay for solute carrier (SLCO1B1) using HepaRG (AID 2283530); settings: mRNA level, 48 h; actives raise or lower the signal
Method in brief: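 SLCO1B1 transcript read by qRT-PCR (Fluidigm arrays), normalized to three housekeeping genes, after 48 h chemical exposure of HepaRG cells; bidirectional concentration-response fitting versus 0.5% DMSO baseline. Eight-point half-log series, maximum 100 uM.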

[9] = read-out: sulfotransferase 2A1 (SULT2A1), SULT2A1 (gene 6822); assay: LTEA_HepaRG_SULT2A1: Life Technologies and Expression Analysis (LTEA) Assay for sulfotransferase 2A1 (SULT2A1) using HepaRG (AID 2283531); settings: mRNA level, 48 h; actives raise or lower the signal
Method in brief: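 HepaRG, 48 h chemical exposure, 8-pt half-log curve from 100 uM in 0.5% DMSO, duplicates. Readout: TaqMan qRT-PCR of SULT2A1 mRNA, housekeeping-normalized. Bidirectional fit vs DMSO baseline.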

[10] = read-out: Transforming Growth Factor (TGFA), TGFA (gene 7039); assay: LTEA_HepaRG_TGFA: Life Technologies and Expression Analysis (LTEA) Assay for Transforming Growth Factor (TGFA) using HepaRG (AID 2283532); settings: mRNA level, 48 h; actives raise or lower the signal
Method in brief: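 HepaRG (human liver line), 48 h exposure, 8 conc. half-log down from 100 uM, 0.5% DMSO vehicle, duplicates; serum-free induction medium. TGFA mRNA by TaqMan qRT-PCR, ACTB/GAPDH/POLR2A normalization; gain/loss fit vs DMSO.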

[11] = read-out: Transforming Growth Factor (TGFB1), TGFB1 (gene 7040); assay: LTEA_HepaRG_TGFB1: Life Technologies and Expression Analysis (LTEA) Assay for Transforming Growth Factor (TGFB1) Transporter using HepaRG (AID 2283533); settings: mRNA level, 48 h; actives raise or lower the signal
Method in brief: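 qRT-PCR readout of TGFB1 transcript in HepaRG lysates, normalized to three housekeeping genes; gain or loss of signal fitted relative to 0.5% DMSO vehicle. Exposure: 48 h, 8-point curve from 100 uM, duplicate wells.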

[12] = read-out: TIMP1, TIMP1 (gene 7076); assay: LTEA_HepaRG_TIMP1: Life Technologies and Expression Analysis (LTEA) Assay for TIMP1 using HepaRG (AID 2283534); settings: mRNA level, 48 h; actives raise or lower the signal;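 also: TaqMan qRT-PCR signal normalized to ACTB GAPDH and POLR2A housekeeping genes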
Method in brief: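 HepaRG, 48 h exposure, 8-pt half-log series from 100 uM in 0.5% DMSO, duplicates; TIMP1 transcript by Fluidigm qRT-PCR, housekeeping-normalized; bidirectional curve fit vs DMSO baseline.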

[13] = read-out: Tumor necrosis factor receptor 1 (TNFRSF1A), TNFRSF1A (gene 7132); assay: LTEA_HepaRG_TNFRSF1A: Life Technologies and Expression Analysis (LTEA) Assay for Tumor necrosis factor receptor 1 (TNFRSF1A) using HepaRG (AID 2283535); settings: mRNA level, 48 h; actives raise or lower the signal
Method in brief: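 HepaRG, 48 h plating then 48 h chemical exposure, serum-free induction media; 8-pt CRC from 100 uM, half-log, 0.5% DMSO vehicle, duplicates. Readout: TaqMan qRT-PCR (Fluidigm), housekeeping-gene normalized; bidirectional fit vs DMSO.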

[14] = read-out: Thyroid Hormone Responsive (THRSP), THRSP (gene 7069); assay: LTEA_HepaRG_THRSP: Life Technologies and Expression Analysis (LTEA) Assay for Thyroid Hormone Responsive (THRSP) using HepaRG (AID 2283536); settings: mRNA level, 48 h; actives raise or lower the signal
Method in brief: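 mRNA induction or loss relative to 0.5% DMSO vehicle was fitted bidirectionally across an eight-point curve whose highest exposure was 100 uM. Human HepaRG liver cells received chemicals in duplicate over 48 h before RNA extraction.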

[15] = read-out: Cellular tumor antigen p53 (Homo sapiens) (UniProt P04637); assay: LTEA_HepaRG_TP53: Life Technologies and Expression Analysis (LTEA) Assay for Tumor Protein P53 (TP53) using HepaRG (AID 2283537); settings: mRNA level, 48 h; actives raise or lower the signal
Method in brief: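 TP53 transcript measured by qRT-PCR, normalized to three housekeeping genes, after 48 h treatment of human HepaRG cultures with chemicals from 100 uM downward in half-log steps (0.5% DMSO vehicle, serum-free induction medium). Up- or down-regulation fitted against DMSO.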

[16] = read-out: UDP glucuronosyltransferase (UGT1A1), UGT1A1 (gene 54658); assay: LTEA_HepaRG_UGT1A1: Life Technologies and Expression Analysis (LTEA) Assay for UDP glucuronosyltransferase (UGT1A1) using HepaRG (AID 2283538); settings: mRNA level, 48 h; actives raise or lower the signal
Method in brief: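 Human liver HepaRG cultures receive test chemical for 48 h, up to 100 uM in 0.5% DMSO, with phenobarbital induction controls. UGT1A1 mRNA is measured by qRT-PCR and normalized to ACTB, GAPDH and POLR2A.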

[17] = read-out: UDP glucuronosyltransferase (UGT1A6), UGT1A6 (gene 54578); assay: LTEA_HepaRG_UGT1A6: Life Technologies and Expression Analysis (LTEA) Assay for UDP glucuronosyltransferase (UGT1A6) using HepaRG (AID 2283539); settings: mRNA level, 48 h; actives raise or lower the signal
Method in brief: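 qRT-PCR readout of UGT1A6 mRNA (normalized to ACTB/GAPDH/POLR2A) in differentiated HepaRG cells after 48 h chemical exposure; 8 concentrations, top 100 uM, half-log steps, 0.5% DMSO. Bidirectional curve fit relative to DMSO baseline.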

[18] = read-out: X-box binding protein 1 (XBP1), XBP1 (gene 7494); assay: LTEA_HepaRG_XBP1: Life Technologies and Expression Analysis (LTEA) Assay for X-box binding protein 1 (XBP1) using HepaRG (AID 2283540); settings: mRNA level, 48 h; actives raise or lower the signal
Method in brief: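 HepaRG, 48 h exposure, 8-pt half-log CRC top 100 uM, 0.5% DMSO vehicle, duplicates. Readout: TaqMan qRT-PCR of XBP1 mRNA, housekeeping-normalised (ACTB/GAPDH/POLR2A); bidirectional fit vs DMSO baseline.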

[19] = LTEA_HepaRG_LDH_cytotoxicity: Cytotoxicity Assessment in the Life Technologies and Expression Analysis (LTEA) Assay (AID 2283563; active = hit-call score of the fitted dose curve at least 0.9, where 1 is the maximum)
Method in brief: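 HepaRG (human liver line), 48 h exposure, 8-pt half-log series from 100 uM, 0.5% DMSO vehicle, duplicates. Read-out: LDH in spent medium. Positive-direction fit vs DMSO baseline.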

[20] = Tanguay_ZF_120hpf_MORT_legacy: (Legacy) Oregon State University Tanguay Lab 120 Hour Post-fertilization zebrafish Assay for Mortality (AID 2283633; active = hit-call score of the fitted dose curve at least 0.9, where 1 is the maximum)
Method in brief: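 Brightfield scoring of embryo death (binary) at 24 and 120 hpf; static exposure 6–120 hpf, 28C, sealed and foil-covered. Pronase-dechorionated 5D wild-type larvae, single embryo per well. DMSO 0.64% v/v; trimethyltin chloride 5uM positive control.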

Measured: outcome

Nuclear factor erythroid 2-related factor 2 (Homo sapiens), sequence (Q16236 whole entry, looked up): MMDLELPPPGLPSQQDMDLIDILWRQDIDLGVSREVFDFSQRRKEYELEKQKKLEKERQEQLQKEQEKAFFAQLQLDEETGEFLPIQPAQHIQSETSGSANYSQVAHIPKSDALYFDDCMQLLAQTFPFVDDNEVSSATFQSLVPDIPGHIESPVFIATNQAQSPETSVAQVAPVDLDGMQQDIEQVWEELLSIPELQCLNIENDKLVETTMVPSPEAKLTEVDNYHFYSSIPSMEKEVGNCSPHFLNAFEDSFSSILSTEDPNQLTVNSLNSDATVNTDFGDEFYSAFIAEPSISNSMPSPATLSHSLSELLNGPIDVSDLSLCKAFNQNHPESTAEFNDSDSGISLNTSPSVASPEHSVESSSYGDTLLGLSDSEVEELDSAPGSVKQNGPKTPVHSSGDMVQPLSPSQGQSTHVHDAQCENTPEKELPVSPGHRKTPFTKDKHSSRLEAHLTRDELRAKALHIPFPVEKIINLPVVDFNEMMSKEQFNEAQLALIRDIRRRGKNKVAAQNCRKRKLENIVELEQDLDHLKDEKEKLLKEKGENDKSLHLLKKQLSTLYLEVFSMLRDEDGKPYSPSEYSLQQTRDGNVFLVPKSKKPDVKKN
Signal transducer and activator of transcription 3 (Homo sapiens), sequence (P40763 whole entry, looked up): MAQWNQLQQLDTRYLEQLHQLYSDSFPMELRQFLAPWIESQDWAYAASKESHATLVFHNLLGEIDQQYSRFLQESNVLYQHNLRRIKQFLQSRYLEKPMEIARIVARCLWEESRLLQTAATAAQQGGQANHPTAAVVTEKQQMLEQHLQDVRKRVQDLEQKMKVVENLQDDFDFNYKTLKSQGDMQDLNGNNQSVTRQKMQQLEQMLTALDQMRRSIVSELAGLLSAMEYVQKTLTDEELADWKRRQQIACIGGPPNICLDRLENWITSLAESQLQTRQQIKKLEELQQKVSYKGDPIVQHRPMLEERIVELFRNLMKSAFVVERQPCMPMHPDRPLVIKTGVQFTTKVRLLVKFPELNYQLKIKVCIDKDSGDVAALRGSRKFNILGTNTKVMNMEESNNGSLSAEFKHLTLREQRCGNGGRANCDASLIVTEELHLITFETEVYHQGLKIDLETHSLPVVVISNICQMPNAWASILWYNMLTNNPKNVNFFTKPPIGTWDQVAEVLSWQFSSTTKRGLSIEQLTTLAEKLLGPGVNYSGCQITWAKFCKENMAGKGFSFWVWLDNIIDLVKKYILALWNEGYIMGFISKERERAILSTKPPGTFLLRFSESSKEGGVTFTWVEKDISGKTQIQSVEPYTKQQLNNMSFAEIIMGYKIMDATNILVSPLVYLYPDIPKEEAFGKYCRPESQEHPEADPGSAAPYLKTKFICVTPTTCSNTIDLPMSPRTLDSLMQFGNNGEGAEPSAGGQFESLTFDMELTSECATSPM
Cellular tumor antigen p53 (Homo sapiens), sequence (P04637 whole entry, looked up): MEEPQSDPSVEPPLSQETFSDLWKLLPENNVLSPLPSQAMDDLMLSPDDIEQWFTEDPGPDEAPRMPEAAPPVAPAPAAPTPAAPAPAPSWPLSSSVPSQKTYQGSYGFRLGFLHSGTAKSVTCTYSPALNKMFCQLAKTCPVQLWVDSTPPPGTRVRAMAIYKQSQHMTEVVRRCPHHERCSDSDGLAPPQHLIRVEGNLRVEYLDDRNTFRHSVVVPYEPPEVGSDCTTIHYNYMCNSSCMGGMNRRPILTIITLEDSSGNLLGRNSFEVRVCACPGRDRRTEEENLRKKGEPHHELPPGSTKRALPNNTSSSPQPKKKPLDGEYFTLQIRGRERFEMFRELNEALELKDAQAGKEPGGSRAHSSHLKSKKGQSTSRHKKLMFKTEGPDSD

O=C(CCl)c1ccccc1
inactive: all assays above
